# In PubChem BioAssay (Tox21):
# Results filed as inconclusive are left out. Active and inactive are the calls of the source. Calls come from the whole dose curve.
# Biological target: Peroxisome proliferator-activated receptor gamma (Homo sapiens) (UniProt P37231)
# Assay: qHTS assay to identify small molecule antagonists of the peroxisome proliferator-activated receptor gamma (PPARg) signaling pathway (AID 743191); note: nearly all actives have a fitted effect of over 30% in size
# Conditions: HEK293H PPARg-UAS-bla, beta-lactamase ratio, antagonist, 17 h; series mostly up to 62.6 µM
# Source text: U.S. Tox21 Program National Center for Advancing Translational Sciences [NCATS] NIH Chemical Genomics Center [NCGC] U.S. Environmental Protection Agency [EPA] National Institutes of Environmental Health Sciences [NIEHS] National Toxicology Program [NTP] U.S. Food and Drug Administration [FDA] Tox21 Assay Overview: The peroxisome proliferator-activated receptors (PPARs) are lipid-activated transcription factors of the nuclear receptor superfamily with three distinct subtypes namely PPAR alpha, PPAR delta (also called PPAR beta) and PPAR gamma (PPARg). All these subtypes heterodimerize with Retinoid X receptor (RXR) and these heterodimers regulate transcription of various genes. PPAR-gamma receptor (glitazone receptor) is involved in the regulation of glucose and lipid metabolism. To identify the compounds that inhibit PPAR-gamma signaling, GeneBLAzer PPAR gamma UAS-bla HEK293H cell line (Invitrogen, Carlsbad, CA, USA) containing a beta-lactamase reporter gene under control of an Upstream Activator Sequence (UAS) was used to screen the Tox21 compound library.
# Tox21 Assay Protocol Summary: PPARg-bla cells were dispensed at 3000 cells/6uL/well in 1536-well black wall/clear bottom plates using a Multidrop Combi (Thermo Fisher Scientific, Waltham, MA) dispenser. After the assay plates were incubated at 37C and 5% CO2 for 5 h, 23 nL of compounds dissolved in DMSO, positive controls or DMSO only was transferred to the assay plate by a Pintool station (Kalypsys, San Diego, CA). The assay plates were incubated at 37C for 17 h. After 1 uL of LiveBLAzerTM B/G FRET substrate was added using a Bioraptr Flying Reagent Dispenser (FRD) workstation (Beckman Coulter, Indianapolis, IN, USA), the plates were incubated at room temperature for 1 h, and fluorescence intensity was measured by an Envision plate reader (PerkinElmer, Shelton, CT).
# Peroxisome proliferator-activated receptor gamma (Homo sapiens), sequence (P37231 whole entry, looked up): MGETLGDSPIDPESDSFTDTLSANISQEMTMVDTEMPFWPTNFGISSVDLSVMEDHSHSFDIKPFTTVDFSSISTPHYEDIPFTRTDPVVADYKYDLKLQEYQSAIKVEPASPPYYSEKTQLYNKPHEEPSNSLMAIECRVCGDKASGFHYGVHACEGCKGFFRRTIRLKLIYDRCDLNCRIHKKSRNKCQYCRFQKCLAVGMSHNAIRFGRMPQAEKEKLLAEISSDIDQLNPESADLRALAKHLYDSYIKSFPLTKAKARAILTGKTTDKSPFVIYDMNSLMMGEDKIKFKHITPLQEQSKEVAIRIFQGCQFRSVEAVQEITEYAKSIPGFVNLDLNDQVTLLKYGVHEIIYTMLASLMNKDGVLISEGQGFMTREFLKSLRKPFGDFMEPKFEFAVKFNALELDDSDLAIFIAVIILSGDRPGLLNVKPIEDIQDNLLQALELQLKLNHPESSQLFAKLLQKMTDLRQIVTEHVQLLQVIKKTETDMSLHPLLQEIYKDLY
row,Structure (SMILES),outcome
1,NCC1CCC(C(=O)Oc2ccc(CCC(=O)O)cc2)CC1 (stereo not given),inactive
2,Cc1ccc(NC(N)=O)cc1,inactive
3,CC(=O)OC/C=C(/C)CCC=C(C)C,inactive
4,CC1=C(O)C(=O)CO1,inactive
5,COc1ccccc1N1CCN(CC(O)COc2cc(OC)c(OC)c(OC)c2)CC1 (stereo not given),inactive
6,O=S(=O)(O)c1ccc(Cl)cc1,inactive
7,O=C(O)Cc1c(Cl)ccc(Cl)c1Cl,inactive
8,C=CCON/C(CCC)=C1\C(=O)CC(C)(C)C(C(=O)OC)=C1O,inactive
9,CC(C)C[P+](C)(CC(C)C)CC(C)C,inactive
10,CCCCNCC,inactive
11,CCN1CCN(C(=O)N[C@@H](C(=O)N[C@@H]2C(=O)N3C(C(=O)O)=C(CSc4nnnn4C)CS[C@H]23)c2ccc(O)cc2)C(=O)C1=O,inactive
12,C=CCn1cc[n+](C)c1,inactive
13,CC1(C)S[C@@H]2[C@H](NC(=O)Cc3ccccc3)C(=O)N2[C@H]1C(=O)O (tested in a mixture with another compound),inactive
14,C=C(C)C(=O)OCCCC,inactive
15,NC[C@H]1O[C@H](O[C@H]2[C@H](O)[C@@H](O[C@H]3O[C@H](CO)[C@@H](O)[C@H](N)[C@H]3O)[C@H](N)C[C@@H]2N)[C@H](N)[C@@H](O)[C@@H]1O,inactive
16,Cc1cccc(N)n1,inactive
17,CCCCCC(CC)OC(=O)CCCOc1ccc(Cl)cc1Cl (stereo not given),inactive
18,O=CN1CCCCC1,inactive
19,CCC(C)c1nccnc1OC (stereo not given),inactive
20,CNC(C)=O,inactive

row,Structure (SMILES),outcome
1,CN1C(CCl)Nc2cc(Cl)c(S(N)(=O)=O)cc2S1(=O)=O (stereo not given),inactive
2,CC(C)=CCC/C(C)=C\C#N,inactive
3,CC(=O)SCC(CC(=O)c1ccc(C)cc1)C(=O)O (stereo not given),inactive
4,C/C(Cl)=C/CCl,inactive
5,N[C@H]1C(O)O[C@H](CO)[C@@H](O)[C@@H]1O (stereo not given in full),inactive
6,COCCCOc1cc(C[C@@H](C[C@H](N)[C@@H](O)C[C@H](C(=O)NCC(C)(C)C(N)=O)C(C)C)C(C)C)ccc1OC,inactive
7,O=C(O)CCCCCCCCCC(=O)O,inactive
8,CCCCN(CCCC)CCCCCCN(CCCC)CCCC,inactive
9,COc1cc(S(N)(=O)=O)cc(C(=O)O)c1OC,inactive
10,CCCCCCC(=O)c1ccccc1,inactive
11,Nc1ccc(C(=O)NCC(=O)O)cc1,inactive
12,NNC(=O)CCCCC(=O)NN,inactive
13,N#Cc1ccccc1C#N,inactive
14,N=C(N)S(=O)O,inactive
15,CC(C)(C)OC=O,inactive
16,CCCc1ncc(C(=O)O)s1,inactive
17,O=c1[nH]c(=O)c2cn[nH]c2[nH]1,inactive
18,Cc1cc(O)c(Cl)cc1C,inactive
19,CCNC(=O)C(C)OC(=O)Nc1ccccc1 (stereo not given),inactive
20,CN(C)CCc1c[nH]c2ccc(C[C@H]3COC(=O)N3)cc12,inactive
